According to PubChem BioAssay (NCI):
This is part of a sample that, as a whole, favours compounds with a hit. Of some 79,000 tested, about 15% had one in any assay. Cut-off read from the data, not from the text of the source: active = growth inhibition above about 70%; inactive = the rest.

Legend:
[1] = NCI Yeast Anticancer Drug Screen. Data for the rad50 strain (AID 155);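 note: 0% = growth of vehicle-only cultures of the same strain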; conditions: S. cerevisiae rad50 strain growth inhibition; at 50.0 µM; active compounds read high
Outline: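 Growth of the mutant yeast was measured after compound exposure and referenced to vehicle-treated cultures.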

[2] = NCI Yeast Anticancer Drug Screen. Data for the mec2-1 strain (AID 157); conditions: S. cerevisiae mec2-1 strain, at 50.0 µM, active compounds read high
Outline: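 mec2-1 yeast strain, carrying an alteration in DNA damage repair or cell cycle control, was exposed to compounds; growth inhibition was measured relative to vehicle-treated controls.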

[3] = NCI Yeast Anticancer Drug Screen. Data for the sgs1 mgt1 strain (AID 161);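 note: 0% = growth of cultures given vehicle only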; conditions: S. cerevisiae sgs1 mgt1 strain, at 50.0 µM, active compounds read high
Outline: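 Compounds are added to genetically altered yeast, and growth is compared with cultures given vehicle alone to give percent inhibition.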

[4] = NCI Yeast Anticancer Drug Screen. Data for the cln2 rad14 strain (AID 165);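 note: 0% = growth equal to vehicle treated cultures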; conditions: S. cerevisiae cln2 rad14 strain, at 50.0 µM, active compounds read high
Outline: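 Yeast carrying cln2 and rad14 alterations (cell cycle control and DNA damage repair) were exposed to compounds. Growth inhibition was measured against vehicle-treated controls.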

[5] = NCI Yeast Anticancer Drug Screen. Data for the bub3 strain (AID 167); conditions: S. cerevisiae bub3 mutant strain, at 50.0 µM, active compounds read high
Outline: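 Whole-cell yeast assay. The mutant strain was incubated with compounds, and growth inhibition was determined by comparison with vehicle-treated cells.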

[6] = NCI Yeast Anticancer Drug Screen. Data for the mlh1 rad18 strain (AID 175); conditions: S. cerevisiae mlh1 rad18 strain growth inhibition; at 50.0 µM; active compounds read high
Outline: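 Growth inhibition of the yeast strain was measured after compound exposure and expressed relative to vehicle-treated controls. The strain carries defined defects in DNA damage repair.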

Measured: growth inhibition

C[C@@H]1Nc2ccccc2[C@H]1C
inactive: [1] -25.6% | [2] -37.5% | [3] -53.1% | [4] 7.75% | [5] -42.6% | [6] -8.1%

O=C1CCCCC(=O)Nc2ccc3nc4ccccc4c(c3c2)SCCCCCCCCSc2c3ccccc3nc3ccc(cc23)N1
inactive: [1] -13.4% | [2] -9.65% | [3] 2.55% | [4] -6.05% | [5] -2.3% | [6] -4.2%

CCOC(=O)Cn1c(C(F)(F)F)nc2nc(Cl)c(Cl)nc21
inactive: [1] -0.6% | [2] -22.9% | [3] -33.5% | [4] -94.9% | [5] -19.9% | [6] -17.1%

CCCCC(=O)CCCC
inactive: [1] 3.55% | [2] -14% | [3] -5.1% | [4] -3.3% | [5] -4.95% | [6] 4.35%

N#CCOc1ccc(/C=C/C(=O)c2ccc(Cl)cc2)cc1
inactive: [1] -39.5% | [2] -53.6% | [3] -23.1% | [4] -23.1% | [5] 20.4% | [6] -21.2%

CCOC(=O)NC(=S)Nc1nonc1-c1ccccc1
inactive: [1] 1.35% | [2] 2% | [3] 36% | [4] -9.65% | [5] 15.6% | [6] 26.2%

Clc1c2c(nc3ccccc13)CCCC2
inactive: [1] 19.3% | [2] 50.9% | [3] 49.4% | [4] -37% | [5] 7.65% | [6] 8.05%

COC(=O)C12OCC34C(CC5C(C)CC(=O)C(O)C5(C)C3C(O)C1O)OC(=O)C(OC(C)=O)C24 (stereo unspecified)
inactive: [1] 31.2% | [2] 44.4% | [3] 11.6% | [4] 36% | [5] 24.2% | [6] 31.6%

COC(=O)C1C(O)C(C(=O)OC)C(C)N(C)C1C (stereo unspecified)
inactive: [1] 7.35% | [2] -14.4% | [3] -41.5% | [4] -26.1% | [5] -18.2% | [6] -4.45%

CC(=O)C(N=NC1CCC(S(=O)(=O)NB2N=CS2)CC1)C(=O)Nc1ccccc1C (stereo unspecified)
inactive: [1] -32.2% | [2] -1.05% | [3] -5.9% | [4] 16.5% | [5] 9.35% | [6] 15.4%

CN(C)CCCNC(=O)/C=C\C(=O)O
inactive: [1] 5.8% | [2] 3.9% | [3] 0.15% | [4] -4.9% | [5] 2.6% | [6] -6.15%

O=C(CN1CCN(c2cccc(Cl)c2)CC1)N1CCc2c([nH]c3ccccc23)C1c1cccnc1 (stereo unspecified)
inactive: [1] -15.3% | [2] -30.8% | [3] 1.6% | [4] 6% | [5] -2.25% | [6] -16.9%

CCCCCOc1ccc2ccccc2c1
inactive: [1] -23.5% | [2] -27.8% | [3] -18.6% | [4] -20.9% | [5] 10.2% | [6] 7.15%

N/N=C(/Cc1nc2ccc(C(=O)c3ccccc3)cc2[nH]c1=O)C(=O)Nc1ccc([N+](=O)[O-])cc1[N+](=O)[O-]
inactive: [1] 23.4% | [2] 13.2% | [3] -3.6% | [4] -47.8% | [5] 5.2% | [6] 15.6%

Nc1ncc2ncn(CCO)c2n1
inactive: [1] -22.1% | [2] -15.4% | [3] 23.1% | [4] 1.95% | [5] -6.85% | [6] 3.7%

NC(=O)c1cn(C2OC(CO)C(O)C2O)c(=O)[nH]c1=O (stereo unspecified)
inactive: [1] 14.2% | [2] -8.8% | [3] -0.1% | [4] 18.8% | [5] -12.7% | [6] -5.25%

O=c1c2ccccc2[nH]c2ccc(Br)cc12
inactive: [1] 8.25% | [2] 2.2% | [3] 3.8% | [4] -6.1% | [5] 2.95% | [6] 17.8%

CCN(CC)CCNC(=O)c1c(C)cc(C)cc1C
inactive: [1] -5.1% | [2] 0.2% | [3] -0.3% | [4] -53.2% | [5] -1.95% | [6] 10.8%

COc1ccc(/C=C/C(=O)c2sc(NC(=S)NC(=O)c3ccc(Cl)cc3)nc2C)cc1OC
inactive: [1] 16.2% | [2] 13.2% | [3] 28.6% | [4] 9.8% | [5] -1.6% | [6] 7.2%

CCOC(=O)C(C#N)(Cc1ccccc1CC(C#N)(NC(C)=O)C(=O)OCC)NC(C)=O (stereo unspecified)
inactive: [1] -4.9% | [2] -0.25% | [3] -10.1% | [4] -0.3% | [5] -3.4% | [6] 10.7%

CCOC(=O)/C=C(/C)C#N
inactive: [1] -9.65% | [2] -3.7% | [3] -11.8% | [4] 7.4% | [5] 9.55% | [6] 2.9%

CSc1cc2c(cc1[N+](=O)[O-])C(=O)c1cc(F)ccc1-2
inactive: [1] 8.7% | [2] 18.1% | [3] 4.45% | [4] -5.5% | [5] 3.15% | [6] 5%

N#CCc1ccc(C(C#N)C(=O)CCC(=O)C(C#N)c2ccc(CC#N)cc2)cc1 (stereo unspecified)
inactive: [1] 11.7% | [2] 11.3% | [3] -13.1% | [4] 34.1% | [5] -0.3% | [6] 22.1%

CC1CC(Cc2ccccc2CC2CC(C)OC2=O)C(=O)O1 (stereo unspecified)
inactive: [1] 6.95% | [2] 12.6% | [3] -0.1% | [4] 10.8% | [5] 10.8% | [6] 22.9%

Nc1cccc(Cl)c1C(=O)O
inactive: [1] -28.1% | [2] -30.2% | [3] -10.8% | [4] -11.7% | [5] -25.8% | [6] -19.2%

CCC1N=C(N)N=C(N)N1c1ccc(Cl)c(Cl)c1 (stereo unspecified)
inactive: [1] 16.2% | [2] 11.6% | [3] 9.25% | [4] -8.7% | [5] 10.7% | [6] 37.8%

O=C(Nc1ccccc1[N+](=O)[O-])Oc1ccc(-c2ccccc2)cc1
inactive: [1] 9.05% | [2] 5.75% | [3] 9.05% | [4] -7.65% | [5] 46.4% | [6] -28.9%

CCC(C)OC(=Nc1ccccc1)c1ccccc1 (stereo unspecified)
inactive: [1] -4.05% | [2] 5.95% | [3] -4.5% | [4] 15.7% | [5] -6.7% | [6] 2.4%

Cc1cc(Cl)ccc1NC(=O)NC(C)(C)COC(=O)Nc1cccc(Cl)c1
inactive: [1] 26% | [2] -7.3% | [3] 23.4% | [4] 9.15% | [5] 16.1% | [6] 27.9%

CCCCNCC1C(O)CCC2CN3CCc4c([nH]c5ccccc45)C3CC21 (stereo unspecified)
inactive: [1] 15.9% | [2] 5.85% | [3] 11.3% | [4] 9.9% | [5] 6.05% | [6] 16.9%

O=S(=O)(CC1=NC2C=CC=CC2N=C1)NCc1ccccc1 (stereo unspecified)
inactive: [1] 7.3% | [2] -18.9% | [3] 12.8% | [4] 30.3% | [5] 25.6% | [6] -11.8%

NC(CC1=CS(=O)(=O)c2ccc(Cl)cc21)C(=O)O (stereo unspecified)
inactive: [1] 18.4% | [2] 19.3% | [3] 4.45% | [4] -16.2% | [5] 23.8% | [6] 23.9%

O=C(CNC(=O)C(CO)NC(=O)OCc1ccccc1)OCc1ccccc1 (stereo unspecified)
inactive: [1] 12.4% | [2] 3% | [3] 9.35% | [4] 4.1% | [5] -0.1% | [6] 4.35%

CC(C)(Cc1ccc(Cl)cc1)NC(N)=O
inactive: [1] -35.5% | [2] -73.7% | [3] -21.4% | [4] 3.1% | [5] -44.1% | [6] -31.8%

COC1OC(CBr)C(OC(=O)c2ccccc2)C(OC(C)=O)C1OC(C)=O (stereo unspecified)
inactive: [1] -23.9% | [2] -4.6% | [3] -12.2% | [4] 11% | [5] -1.5% | [6] -22.8%

COc1nc(NC2OCC(OC(C)=O)C(OC(C)=O)C2OC(C)=O)c(-c2csc(N)n2)c(=O)n1C (stereo unspecified)
inactive: [1] -1.9% | [2] -21.9% | [3] -14.6% | [4] 13.6% | [5] -2.3% | [6] 6.85%

O=C(Nn1c(-c2ccccc2)nc2ccccc2c1=O)c1ccc([N+](=O)[O-])cc1
inactive: [1] -1.9% | [2] 14.6% | [3] 4.6% | [4] -1% | [5] 17.2% | [6] 13.9%

O=[N+]([O-])c1nccn1CCC[n+]1ccc2ccccc2c1
inactive: [1] -25.4% | [2] -7.7% | [3] -8.6% | [4] -2% | [5] -13.8% | [6] -17%

N#Cc1cccc(CC(O)(c2ccccc2)c2ccccc2)c1
inactive: [1] 19.6% | [2] 19.9% | [3] 5.1% | [4] 11% | [5] 20.5% | [6] 18.4%

CC12CC3(Nc4ccccc4C3(C)O)OC1(C)c1ccccc1N2 (stereo unspecified)
inactive: [1] 1.1% | [2] 9.35% | [3] 10.3% | [4] 1.25% | [5] -6.1% | [6] 17.5%

COC1OC(COC(c2ccccc2)(c2ccccc2)c2ccccc2)C2OC12 (stereo unspecified)
inactive: [1] 44.1% | [2] 5.15% | [3] 22.6% | [4] 11% | [5] 1.3% | [6] 19.7%
